The supplement of paper PMC11732987, “Enantioselective OTUD7B fragment discovery through chemoproteomics screening and high-throughput optimisation” (Communications Chemistry, 2025)

Tests used:
Assay in all cases: log2 ratio of Biotin-Ahx-Ub-VS probe labelling (fragment/DMSO); higher = less target engagement (more negative = stronger competition), active = hit call of the paper (q ≤ 0.05, log2 ratio ≤ -1)
Settings in all cases: compound concentration: 200 uM; treatment time: 3 h
[1] = molecular target: T1, USP42 (UniProt Q9H9J4)
T1 sequence (whole entry): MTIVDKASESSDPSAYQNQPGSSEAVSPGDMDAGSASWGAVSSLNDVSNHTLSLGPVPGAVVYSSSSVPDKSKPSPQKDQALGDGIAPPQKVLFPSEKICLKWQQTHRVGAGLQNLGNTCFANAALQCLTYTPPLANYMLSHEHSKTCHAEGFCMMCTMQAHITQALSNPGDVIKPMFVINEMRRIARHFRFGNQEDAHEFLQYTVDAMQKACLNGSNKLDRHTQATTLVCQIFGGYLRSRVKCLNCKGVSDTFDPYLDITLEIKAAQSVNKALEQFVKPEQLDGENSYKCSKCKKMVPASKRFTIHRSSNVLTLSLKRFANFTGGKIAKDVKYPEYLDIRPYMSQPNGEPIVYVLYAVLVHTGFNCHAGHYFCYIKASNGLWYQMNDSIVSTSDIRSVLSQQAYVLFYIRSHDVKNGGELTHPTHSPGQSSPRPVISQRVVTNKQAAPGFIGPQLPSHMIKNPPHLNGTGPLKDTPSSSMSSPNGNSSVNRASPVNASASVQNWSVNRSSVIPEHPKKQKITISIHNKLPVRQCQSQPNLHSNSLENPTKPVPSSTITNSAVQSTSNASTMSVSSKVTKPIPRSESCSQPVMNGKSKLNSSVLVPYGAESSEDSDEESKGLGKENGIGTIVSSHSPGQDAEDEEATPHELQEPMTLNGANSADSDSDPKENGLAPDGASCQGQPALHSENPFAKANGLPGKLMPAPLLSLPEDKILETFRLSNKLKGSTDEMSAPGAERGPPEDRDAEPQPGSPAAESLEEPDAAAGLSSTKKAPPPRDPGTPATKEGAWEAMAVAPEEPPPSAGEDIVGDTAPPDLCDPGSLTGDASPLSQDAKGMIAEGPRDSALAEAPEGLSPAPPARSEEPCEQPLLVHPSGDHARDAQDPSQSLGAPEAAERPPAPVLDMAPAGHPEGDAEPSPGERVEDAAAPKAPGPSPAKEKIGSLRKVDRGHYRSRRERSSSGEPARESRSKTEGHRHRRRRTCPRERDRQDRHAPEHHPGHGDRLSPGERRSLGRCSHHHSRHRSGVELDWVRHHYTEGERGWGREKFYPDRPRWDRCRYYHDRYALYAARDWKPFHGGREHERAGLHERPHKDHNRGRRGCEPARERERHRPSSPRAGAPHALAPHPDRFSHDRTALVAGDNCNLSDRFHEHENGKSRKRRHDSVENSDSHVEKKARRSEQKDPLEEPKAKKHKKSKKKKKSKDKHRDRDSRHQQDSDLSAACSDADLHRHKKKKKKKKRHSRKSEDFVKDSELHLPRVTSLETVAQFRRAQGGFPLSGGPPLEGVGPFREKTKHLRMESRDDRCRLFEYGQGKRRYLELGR
Procedure, shortened: (§1)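 Fragment (200 µM) or vehicle was incubated for 3 h with triplicate HEK293T lysate samples of 495 µg, which were then treated with Biotin-Ahx-Ub-VS at 0.5 µM final for 1 h. Labelled DUBs were enriched on NeutrAvidin, digested with LysC and trypsin, and analysed by diaPASEF LC-MS/MS. Values are average log2 fragment/vehicle ratios from an unpaired t-test on global-median-normalised Spectronaut label-free quantities, using proteins with ≥2 unique peptides.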

[2] = molecular target: USP46 (UniProt P62068)
Procedure, shortened: as §1

[3] = molecular target: T2, USP47 (UniProt Q96K76)
T2 sequence (whole entry): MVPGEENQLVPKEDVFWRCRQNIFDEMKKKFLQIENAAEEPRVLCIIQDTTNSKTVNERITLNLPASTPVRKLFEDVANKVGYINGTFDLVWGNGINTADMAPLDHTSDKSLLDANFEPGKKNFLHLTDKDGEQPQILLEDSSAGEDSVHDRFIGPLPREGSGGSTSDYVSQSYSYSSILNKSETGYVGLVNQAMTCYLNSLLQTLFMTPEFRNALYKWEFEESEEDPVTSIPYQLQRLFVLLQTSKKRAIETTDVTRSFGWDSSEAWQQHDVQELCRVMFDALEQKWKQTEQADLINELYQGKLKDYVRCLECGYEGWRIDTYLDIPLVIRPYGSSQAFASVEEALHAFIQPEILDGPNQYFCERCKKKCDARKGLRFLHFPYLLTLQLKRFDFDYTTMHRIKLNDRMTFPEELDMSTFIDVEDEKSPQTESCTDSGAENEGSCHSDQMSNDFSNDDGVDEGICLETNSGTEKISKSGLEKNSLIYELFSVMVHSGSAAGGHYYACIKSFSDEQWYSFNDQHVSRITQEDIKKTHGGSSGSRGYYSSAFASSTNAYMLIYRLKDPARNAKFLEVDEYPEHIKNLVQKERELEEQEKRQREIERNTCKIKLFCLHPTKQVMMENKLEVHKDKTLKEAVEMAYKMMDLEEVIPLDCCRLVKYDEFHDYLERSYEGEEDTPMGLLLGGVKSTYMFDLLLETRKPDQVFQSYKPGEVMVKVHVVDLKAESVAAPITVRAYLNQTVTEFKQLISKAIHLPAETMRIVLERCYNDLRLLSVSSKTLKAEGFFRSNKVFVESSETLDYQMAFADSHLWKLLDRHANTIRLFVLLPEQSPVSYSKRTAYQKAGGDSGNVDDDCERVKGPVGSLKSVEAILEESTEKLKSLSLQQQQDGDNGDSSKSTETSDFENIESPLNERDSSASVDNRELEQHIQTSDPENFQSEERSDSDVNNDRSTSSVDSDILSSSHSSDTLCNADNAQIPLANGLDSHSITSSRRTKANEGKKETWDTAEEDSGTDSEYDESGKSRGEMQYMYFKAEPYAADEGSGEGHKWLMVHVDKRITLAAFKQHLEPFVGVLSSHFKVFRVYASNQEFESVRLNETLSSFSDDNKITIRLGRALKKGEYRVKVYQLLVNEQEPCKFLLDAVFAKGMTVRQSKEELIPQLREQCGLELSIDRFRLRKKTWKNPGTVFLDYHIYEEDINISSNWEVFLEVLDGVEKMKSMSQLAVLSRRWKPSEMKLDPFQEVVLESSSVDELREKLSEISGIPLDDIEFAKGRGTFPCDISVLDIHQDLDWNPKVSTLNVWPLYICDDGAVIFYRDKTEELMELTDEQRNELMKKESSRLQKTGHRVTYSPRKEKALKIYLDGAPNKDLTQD
Procedure, shortened: as §1

[4] = molecular target: T3, USP48 (UniProt Q86UV5)
T3 sequence (whole entry): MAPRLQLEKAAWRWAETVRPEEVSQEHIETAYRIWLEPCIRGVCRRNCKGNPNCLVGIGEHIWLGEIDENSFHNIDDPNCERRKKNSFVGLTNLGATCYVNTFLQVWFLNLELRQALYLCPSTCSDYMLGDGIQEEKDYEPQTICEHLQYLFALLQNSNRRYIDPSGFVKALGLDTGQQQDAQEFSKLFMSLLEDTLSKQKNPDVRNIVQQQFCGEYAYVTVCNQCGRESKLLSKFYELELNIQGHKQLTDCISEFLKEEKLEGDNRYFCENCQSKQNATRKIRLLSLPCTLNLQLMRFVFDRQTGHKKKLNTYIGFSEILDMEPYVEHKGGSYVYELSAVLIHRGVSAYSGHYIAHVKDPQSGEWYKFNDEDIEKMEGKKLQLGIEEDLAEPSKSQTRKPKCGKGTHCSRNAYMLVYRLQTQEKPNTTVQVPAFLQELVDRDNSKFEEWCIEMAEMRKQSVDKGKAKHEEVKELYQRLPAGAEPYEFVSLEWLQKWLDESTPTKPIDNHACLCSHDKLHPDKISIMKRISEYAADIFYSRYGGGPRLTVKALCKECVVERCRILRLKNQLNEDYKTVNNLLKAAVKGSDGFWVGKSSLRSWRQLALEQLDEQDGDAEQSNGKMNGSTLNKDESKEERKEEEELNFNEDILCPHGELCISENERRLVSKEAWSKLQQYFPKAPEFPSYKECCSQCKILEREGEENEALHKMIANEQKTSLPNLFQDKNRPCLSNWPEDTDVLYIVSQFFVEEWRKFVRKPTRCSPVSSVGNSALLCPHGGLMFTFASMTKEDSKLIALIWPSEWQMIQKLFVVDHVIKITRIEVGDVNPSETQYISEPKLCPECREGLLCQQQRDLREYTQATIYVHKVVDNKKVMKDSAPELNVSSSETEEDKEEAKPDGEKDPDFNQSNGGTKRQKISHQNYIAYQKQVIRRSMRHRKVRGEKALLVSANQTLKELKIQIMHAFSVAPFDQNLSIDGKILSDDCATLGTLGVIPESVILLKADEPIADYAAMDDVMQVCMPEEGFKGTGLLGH
Procedure, shortened: as §1

[5] = molecular target: T4, USP5 (UniProt P45974)
T4 sequence (whole entry): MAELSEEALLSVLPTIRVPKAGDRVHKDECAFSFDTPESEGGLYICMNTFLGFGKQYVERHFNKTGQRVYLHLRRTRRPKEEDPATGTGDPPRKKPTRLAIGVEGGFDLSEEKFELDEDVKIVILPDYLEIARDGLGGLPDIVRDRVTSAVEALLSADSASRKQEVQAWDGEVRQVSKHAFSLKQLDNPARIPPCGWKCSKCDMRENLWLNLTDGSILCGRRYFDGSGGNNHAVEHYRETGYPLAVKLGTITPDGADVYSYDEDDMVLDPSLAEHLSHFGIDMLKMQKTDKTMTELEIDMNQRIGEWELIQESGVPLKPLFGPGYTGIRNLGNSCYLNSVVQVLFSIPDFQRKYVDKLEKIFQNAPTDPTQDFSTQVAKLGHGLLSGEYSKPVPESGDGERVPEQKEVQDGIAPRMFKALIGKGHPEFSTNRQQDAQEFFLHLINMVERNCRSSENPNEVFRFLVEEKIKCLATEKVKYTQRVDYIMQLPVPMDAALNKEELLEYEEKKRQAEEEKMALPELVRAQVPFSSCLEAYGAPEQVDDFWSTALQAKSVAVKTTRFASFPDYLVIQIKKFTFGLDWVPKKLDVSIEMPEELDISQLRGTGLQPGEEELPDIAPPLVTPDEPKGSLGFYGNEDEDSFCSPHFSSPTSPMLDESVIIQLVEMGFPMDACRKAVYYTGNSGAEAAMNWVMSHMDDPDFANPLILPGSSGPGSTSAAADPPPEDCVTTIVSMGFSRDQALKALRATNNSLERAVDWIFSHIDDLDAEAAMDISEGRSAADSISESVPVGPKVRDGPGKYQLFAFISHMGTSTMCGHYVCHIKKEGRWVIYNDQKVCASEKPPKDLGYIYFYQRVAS
Procedure, shortened: as §1

[6] = molecular target: USP54 (UniProt Q70EL1)
Procedure, shortened: as §1

[7] = molecular target: USP7 (UniProt Q93009)
Procedure, shortened: as §1

[8] = molecular target: T5, USP8 (UniProt P40818)
T5 sequence (whole entry): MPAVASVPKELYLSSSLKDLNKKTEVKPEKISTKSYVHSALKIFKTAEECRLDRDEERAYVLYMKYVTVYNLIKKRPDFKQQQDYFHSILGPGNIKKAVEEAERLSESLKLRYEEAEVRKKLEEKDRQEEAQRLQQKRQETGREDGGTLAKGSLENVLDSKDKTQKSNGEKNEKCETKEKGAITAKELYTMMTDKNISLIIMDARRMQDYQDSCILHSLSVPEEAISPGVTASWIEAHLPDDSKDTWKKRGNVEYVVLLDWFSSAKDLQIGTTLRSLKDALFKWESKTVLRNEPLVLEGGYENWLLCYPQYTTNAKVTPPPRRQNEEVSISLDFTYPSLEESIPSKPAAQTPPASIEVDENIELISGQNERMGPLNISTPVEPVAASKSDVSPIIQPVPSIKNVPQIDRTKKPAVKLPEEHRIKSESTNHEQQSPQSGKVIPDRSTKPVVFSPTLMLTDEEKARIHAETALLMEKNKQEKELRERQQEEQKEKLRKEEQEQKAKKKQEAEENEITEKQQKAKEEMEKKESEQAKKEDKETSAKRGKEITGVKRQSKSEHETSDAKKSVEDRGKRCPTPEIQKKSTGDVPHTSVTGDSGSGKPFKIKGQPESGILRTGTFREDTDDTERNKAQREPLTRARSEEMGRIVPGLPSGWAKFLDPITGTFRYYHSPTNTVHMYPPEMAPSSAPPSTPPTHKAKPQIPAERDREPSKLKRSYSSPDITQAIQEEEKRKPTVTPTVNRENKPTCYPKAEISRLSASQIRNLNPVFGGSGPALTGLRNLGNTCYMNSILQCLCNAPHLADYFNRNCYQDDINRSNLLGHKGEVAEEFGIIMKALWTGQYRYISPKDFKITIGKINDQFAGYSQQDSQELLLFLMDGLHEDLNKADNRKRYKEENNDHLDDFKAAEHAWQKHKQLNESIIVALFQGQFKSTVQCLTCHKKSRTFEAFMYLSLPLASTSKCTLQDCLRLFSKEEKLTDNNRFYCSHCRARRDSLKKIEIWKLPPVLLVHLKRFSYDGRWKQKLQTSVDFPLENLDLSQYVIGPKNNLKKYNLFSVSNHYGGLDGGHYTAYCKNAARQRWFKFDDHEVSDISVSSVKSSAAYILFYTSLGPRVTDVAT
Procedure, shortened: as §1

Measured: log2 ratio of Biotin-Ahx-Ub-VS probe labelling

Sequence of USP54 (Q70EL1 whole entry): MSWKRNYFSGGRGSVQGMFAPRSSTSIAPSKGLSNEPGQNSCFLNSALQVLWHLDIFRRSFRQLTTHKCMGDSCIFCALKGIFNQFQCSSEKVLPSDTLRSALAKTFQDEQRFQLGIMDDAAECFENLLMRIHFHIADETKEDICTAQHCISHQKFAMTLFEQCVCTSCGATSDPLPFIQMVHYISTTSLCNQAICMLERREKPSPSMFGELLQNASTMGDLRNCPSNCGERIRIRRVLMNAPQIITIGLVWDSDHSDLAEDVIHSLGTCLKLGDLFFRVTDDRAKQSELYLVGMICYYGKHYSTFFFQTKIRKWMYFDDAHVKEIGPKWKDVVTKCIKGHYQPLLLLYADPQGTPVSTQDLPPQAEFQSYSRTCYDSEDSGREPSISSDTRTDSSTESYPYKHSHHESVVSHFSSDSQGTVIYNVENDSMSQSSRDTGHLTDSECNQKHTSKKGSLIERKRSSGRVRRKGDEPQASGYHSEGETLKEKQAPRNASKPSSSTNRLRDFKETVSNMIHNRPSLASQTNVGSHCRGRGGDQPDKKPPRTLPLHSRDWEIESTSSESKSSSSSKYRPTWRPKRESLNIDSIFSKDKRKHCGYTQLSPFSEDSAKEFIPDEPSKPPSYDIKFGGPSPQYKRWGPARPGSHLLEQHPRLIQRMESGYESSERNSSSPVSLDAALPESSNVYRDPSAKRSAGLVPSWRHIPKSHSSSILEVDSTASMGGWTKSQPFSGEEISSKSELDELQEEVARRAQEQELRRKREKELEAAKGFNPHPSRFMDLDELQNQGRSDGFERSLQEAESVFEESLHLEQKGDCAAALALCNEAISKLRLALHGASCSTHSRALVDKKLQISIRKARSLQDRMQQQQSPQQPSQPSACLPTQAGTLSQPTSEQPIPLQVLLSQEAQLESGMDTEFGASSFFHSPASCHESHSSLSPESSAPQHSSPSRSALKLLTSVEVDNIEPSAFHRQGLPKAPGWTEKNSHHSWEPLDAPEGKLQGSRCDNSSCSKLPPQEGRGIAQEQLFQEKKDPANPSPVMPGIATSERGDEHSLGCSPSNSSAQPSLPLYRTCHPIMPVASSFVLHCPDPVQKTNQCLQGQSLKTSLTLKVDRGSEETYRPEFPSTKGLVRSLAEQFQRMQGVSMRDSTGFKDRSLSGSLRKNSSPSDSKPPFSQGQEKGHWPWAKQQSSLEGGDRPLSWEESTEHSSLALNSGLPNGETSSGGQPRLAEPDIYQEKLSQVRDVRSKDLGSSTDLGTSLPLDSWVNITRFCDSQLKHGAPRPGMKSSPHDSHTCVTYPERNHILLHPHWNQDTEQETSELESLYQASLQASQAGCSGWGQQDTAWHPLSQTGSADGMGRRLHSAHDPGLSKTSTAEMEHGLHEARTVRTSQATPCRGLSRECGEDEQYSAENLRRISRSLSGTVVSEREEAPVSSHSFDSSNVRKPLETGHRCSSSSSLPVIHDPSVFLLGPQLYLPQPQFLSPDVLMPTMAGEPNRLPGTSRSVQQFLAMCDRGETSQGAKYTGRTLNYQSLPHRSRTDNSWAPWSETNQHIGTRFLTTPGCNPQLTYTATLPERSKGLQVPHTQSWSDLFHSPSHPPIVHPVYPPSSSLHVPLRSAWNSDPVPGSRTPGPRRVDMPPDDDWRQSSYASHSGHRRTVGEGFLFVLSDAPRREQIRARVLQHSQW
Sequence of USP7 (Q93009 whole entry, looked up): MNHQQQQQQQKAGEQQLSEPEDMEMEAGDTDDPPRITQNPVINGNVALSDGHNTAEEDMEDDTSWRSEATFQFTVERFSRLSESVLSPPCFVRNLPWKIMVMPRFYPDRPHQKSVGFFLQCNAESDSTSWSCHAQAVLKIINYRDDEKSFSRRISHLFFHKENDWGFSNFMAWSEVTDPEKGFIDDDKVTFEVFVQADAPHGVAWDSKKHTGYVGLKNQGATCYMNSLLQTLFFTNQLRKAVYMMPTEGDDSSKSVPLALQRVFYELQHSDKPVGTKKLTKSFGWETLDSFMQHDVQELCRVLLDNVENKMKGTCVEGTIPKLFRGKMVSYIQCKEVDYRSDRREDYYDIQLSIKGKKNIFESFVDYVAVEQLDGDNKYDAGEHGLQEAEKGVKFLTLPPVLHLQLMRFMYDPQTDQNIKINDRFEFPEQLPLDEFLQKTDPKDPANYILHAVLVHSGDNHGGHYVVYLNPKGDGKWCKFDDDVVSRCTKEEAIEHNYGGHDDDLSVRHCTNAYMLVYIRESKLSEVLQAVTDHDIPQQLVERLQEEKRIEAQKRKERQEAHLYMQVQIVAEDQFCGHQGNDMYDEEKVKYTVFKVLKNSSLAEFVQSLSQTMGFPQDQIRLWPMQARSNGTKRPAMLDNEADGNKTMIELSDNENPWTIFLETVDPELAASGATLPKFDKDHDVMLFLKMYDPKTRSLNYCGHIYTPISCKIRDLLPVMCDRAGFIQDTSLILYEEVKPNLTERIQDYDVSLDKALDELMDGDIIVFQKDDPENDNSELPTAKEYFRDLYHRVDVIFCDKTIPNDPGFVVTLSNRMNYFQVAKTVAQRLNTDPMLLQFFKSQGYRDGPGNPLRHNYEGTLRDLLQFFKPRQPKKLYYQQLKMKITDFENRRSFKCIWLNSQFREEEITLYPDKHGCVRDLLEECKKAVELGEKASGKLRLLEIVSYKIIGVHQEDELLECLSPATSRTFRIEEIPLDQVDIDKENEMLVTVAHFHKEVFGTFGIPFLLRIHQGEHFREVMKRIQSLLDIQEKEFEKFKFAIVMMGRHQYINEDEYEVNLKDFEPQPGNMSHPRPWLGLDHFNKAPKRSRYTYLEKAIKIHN
Sequence of USP46 (P62068 whole entry): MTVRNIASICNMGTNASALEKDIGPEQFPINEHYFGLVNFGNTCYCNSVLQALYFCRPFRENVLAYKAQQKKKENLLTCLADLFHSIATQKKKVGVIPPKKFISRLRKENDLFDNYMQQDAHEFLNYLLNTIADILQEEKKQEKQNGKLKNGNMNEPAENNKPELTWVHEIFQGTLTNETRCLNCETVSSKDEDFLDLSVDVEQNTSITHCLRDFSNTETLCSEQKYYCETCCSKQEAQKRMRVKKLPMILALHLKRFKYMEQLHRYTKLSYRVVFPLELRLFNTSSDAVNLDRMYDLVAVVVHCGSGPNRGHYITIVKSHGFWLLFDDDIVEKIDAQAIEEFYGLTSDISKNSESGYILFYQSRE

NC(=O)C1CCCN(C(=O)CCl)C1 (stereo not drawn)
inactive: [1] -0.105 | [2] 0.15 | [3] -0.831 | [4] -0.259 | [5] -0.0828 | [6] 0.785 | [7] -0.0546 | [8] -0.122
